MRP-1 activ: MRP-1 activation; H69AR cells + doxorubicin, viability rescue, CellTiter-Glo; 0.61% of 140,000 active; viability increase, % at 10 µM;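 active = viability gain under doxorubicin at or above a set limit, the compound median plus 3 SD, cut at about 4.7% in these data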;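 also: MRP-1 overexpressing cells given doxorubicin 25 µM after compound pretreatment; 18-22 h compound pretreatment then 72 h with doxorubicin before readout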
MRP reversal: compounds reversing MRP-mediated drug resistance; differential viability (reversal), % at 10 µM; H69AR cells + 2 uM doxorubicin, CellTiter-Glo, 72 h; 0.04% of 85,000 active;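 active = viability drop by adding the cancer drug above about 55%, with treated viability meeting a 40% cutoff, limit read from the data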;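 also: larger differential means the compound sensitizes cells more to doxorubicin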
Of the large screens only hits and unclear results are named; the others gave an inactive call. The sample as a whole holds a higher share of hits than the screen did.

O=C(Nc1ccccc1-c1nnc(SCc2ccc(Cl)cc2)o1)c1ccccc1	none (no result: MRP reversal)
CN=C(NC1CCCCC1)c1ccc(Cl)cc1	none (no result: MRP reversal)
CN(C)N1C(N)=C(C#N)C(c2cccnc2)C2=C1CCCC2=O (stereo not drawn)	none (no result: MRP reversal)
Cc1cccc(C(=O)Nc2ccccc2SCC(=O)Nc2ccc(C)c(Cl)c2)c1	none (no result: MRP reversal)
COC(=O)C(CC(C)C)NC(=O)CSc1nc(-c2ccccc2)c(C#N)c(=O)[nH]1 (stereo not drawn)	MRP-1 activ 10.8
COc1cccc(C(=O)COC(=O)c2ccc(NC(C)=O)cc2)c1	none (no result: MRP reversal)
Cn1cc(Br)c(C(=O)NNC(=O)c2ccc(Cl)cc2)n1	MRP-1 activ 6.4 (no result: MRP reversal)
Cc1cc(C)cc(NC(=O)CSc2cc(C(=O)c3nccn3C)c3ccccc3n2)c1	none (no result: MRP reversal)
Nc1nonc1-c1noc(CCCOc2ccc(Cl)cc2Cl)n1	none
O=C(Nc1ccccc1C(F)(F)F)N1CCC(n2c(=O)[nH]c3ccccc32)CC1	none (no result: MRP reversal)
O=C(CSc1ncn[nH]1)Nc1nnc(-c2ccccc2)s1	MRP-1 activ 7.2
Cc1cc(NCc2ccco2)n2ncnc2n1	none (no result: MRP reversal)
Cc1cccc(NC(=O)/C(=C\c2ccc([N+](=O)[O-])o2)NC(=O)c2ccc(Cl)cc2)c1	MRP-1 activ 5.7 (no result: MRP reversal)
COc1cccc(/C=N/NC(=O)C(=O)N2CCCC2)c1O	MRP-1 activ 5.4 (no result: MRP reversal)
CCOC(=O)c1c(N2C(=O)Nc3cc(Cl)c(Cl)cc3N2O)sc2c1CCCCC2	none (no result: MRP reversal)
COc1cc(Cl)c(S(=O)(=O)NCc2cccnc2)cc1Cl	none
COc1ccc(C2C(C(=O)Nc3cccc(C)n3)CCC(=O)N2c2ccc(OC)cc2)cc1 (stereo not drawn)	MRP-1 activ 12.6
CCN(CC)CCCNC(CC(=O)Nc1cccc([N+](=O)[O-])c1)C(=O)O (stereo not drawn)	none (no result: MRP reversal)
N#CCCNC(=O)Cn1c(COc2ccc(Cl)cc2)nc2ccccc21	MRP-1 activ 5.6 (no result: MRP reversal)
O=C(OCc1csc(Nc2ccccc2)n1)c1ccc(Cl)cc1	none (no result: MRP reversal)
CCc1c(C)sc(NC(=O)c2cc(CC(C)C)on2)c1C#N	MRP-1 activ 8.0
Cc1ccc(NC(=O)c2cccs2)cc1S(=O)(=O)Nc1cccc(Cl)c1	none (no result: MRP reversal)
O=C(Cn1c(COc2ccccc2)nc2ccccc21)Nc1cc(Cl)cc(Cl)c1	none (no result: MRP reversal)
CCCC(=O)N(c1ccc(OCC)cc1)C1C=CS(=O)(=O)C1 (stereo not drawn)	none
COc1cc(C2Nc3cccc4cccc(c34)N2)cc(OC)c1O	MRP-1 activ 6.5
CCC(C)n1c(SCc2ccc([N+](=O)[O-])cc2)nc2ccsc2c1=O (stereo not drawn)	none (no result: MRP reversal)
Cc1oc(C(=O)Nc2ccc(C(=O)O)cc2)cc1COc1ccccc1	MRP-1 activ 7.2
O=C(NNC(=O)c1cccc(S(=O)(=O)N2CCN(c3ccccc3)CC2)c1)c1ccc(Cl)cc1	MRP-1 activ 10 (no result: MRP reversal)
CCOc1ccc(N2CC(C(=O)OC)CC2=O)cc1 (stereo not drawn)	none
COc1ccc(NC(=O)Cn2cc(C(=O)c3ccco3)c3ccccc32)cc1	MRP-1 activ 6.7
O=C(N/N=C\c1ccc(-c2ccc([N+](=O)[O-])cc2)o1)C1COc2ccccc2O1 (stereo not drawn)	none (no result: MRP reversal)
CCCCC1S/C(=N/N=C/c2ccc(OC)cc2)N(Cc2ccc(OC)cc2)C1=O (stereo not drawn)	MRP-1 activ 5.4
O=c1c2cnn(-c3ccccc3)c2nc(-c2cccs2)n1-c1ccc(Br)cc1	none (no result: MRP reversal)
CCN1CCN(c2cc3c(nn2)Oc2ccccc2N3C)CC1	none (no result: MRP reversal)
CCC(=O)Nc1cccc(NC(=O)c2cccc([N+](=O)[O-])c2)c1	none (no result: MRP reversal)
Cn1cc(Br)c(C(=O)NNC(=O)c2cccc(Br)c2)n1	none (no result: MRP reversal)
COc1ccc(F)cc1S(=O)(=O)NC1CCCC1	none
c1cnc(N2CCN(c3nc4ccccc4n4cnnc34)CC2)nc1	none
CN1CCN(C(=O)c2cnn3c(C(F)(F)F)cc(-c4cccs4)nc23)CC1	none (no result: MRP reversal)
COc1ccc(/C=C2\CCCc3c2nc2ccccc2c3C(=O)OCC(=O)c2c(N)n(C)c(=O)n(C)c2=O)cc1	none (no result: MRP reversal)
CCN(CC)C(=O)C(=O)c1cccn1-c1cccc(-n2cccc2C(=O)C(=O)N(CC)CC)c1C#N	none
O=C(Nc1cccnc1)C1CC(c2ccc(Cl)c(Cl)c2)=NO1 (stereo not drawn)	MRP-1 activ 6.0
CC(C)Cn1c(N)c(C(=O)CSc2cc(Cl)ccc2Cl)c(=O)n(C)c1=O	none (no result: MRP reversal)
CC(C)Cc1nnc(NC(=O)CSc2ncn[nH]2)s1	MRP-1 activ 5.3
COc1ccc(C2=NN(C(=O)c3cccs3)C(c3ccc(OC)cc3)C2)cc1 (stereo not drawn)	MRP-1 activ 7.5 (no result: MRP reversal)
ClC(Cl)(c1nnnn1-c1ccccc1)c1nnnn1-c1ccccc1	none (no result: MRP reversal)
Cn1c(=O)c2c(nc(N3CCCCCC3)n2Cc2cccc3ccccc23)n(C)c1=O	MRP reversal 63.6
CN(C)CCCNc1ccc(S(N)(=O)=O)cc1[N+](=O)[O-]	none (no result: MRP reversal)
CCN(c1ccc(C)c(C)c1)S(=O)(=O)c1c(C)[nH]c(=O)[nH]c1=O	none
O=C(c1cccc(S(=O)(=O)N2CCCC2)c1)N1CCN(c2ccccc2)CC1	none
COc1cccc(/C=N/NC(=O)C(C)n2nc(C)c([N+](=O)[O-])c2C)c1O (stereo not drawn)	MRP-1 activ 9.0 (no result: MRP reversal)
Cc1ccc(Oc2ccc(NC(=O)CCC(=O)OCC(=O)c3cccs3)cc2)cc1C	none (no result: MRP reversal)
